{
  "source": "PubChem BioAssay AID1117361",
  "about": "(Southern Research Institute, 2015)",
  "note": "About 900 (25%) of roughly 3,600 compounds were called active. How the calls were made is not given here. A selection follows. Potency and affinity values are given separately.",
  "data": [
    {"target": "Protein Tat (Human immunodeficiency virus type 1 group M subtype B (isolate HXB2)) (UniProt P04608)", "test": "HIV-1 Tat–TAR interaction blockers – biochemical, fluorescence polarization, FAM-labeled TAR RNA, counter-screen for Vif-APOBEC3G degradation inhibitor project, dose response (AID 1117361)", "settings": "Tat-TAR RNA binding; series mostly up to 100 µM; inhibition: at the top concentration", "values": [
      {"smiles": "CCN(CC)C(=O)c1sc(NC(=O)c2ccc(Br)o2)c(C(=O)OC)c1C", "inhibition": "5.46% (inactive)"},
      {"smiles": "CCc1c(C(=O)NCc2ccccc2Cl)[nH]c(C)c1C(C)=O", "outcome": "inactive"},
      {"smiles": "C=CCNC(=O)c1ccccc1Cl", "outcome": "inactive"},
      {"smiles": "Nc1ccc(Sc2cc(Cl)nc(N)n2)cc1", "inhibition": "4.05% (inactive)"},
      {"smiles": "O=C(Cn1ccc([N+](=O)[O-])n1)N1CCCc2ccccc21", "inhibition": "2.03% (inactive)"},
      {"smiles": "O=C(CSc1nc(N2CCCCC2)nc(N2CCCCC2)n1)N1CCc2ccccc21", "outcome": "inactive"},
      {"smiles": "CCCCNC(=O)CN1C(=O)CSc2ccc(S(=O)(=O)N3CCOCC3)cc21", "outcome": "inactive"},
      {"smiles": "CO/N=C/C(=N\\Nc1ccc(OC)cc1)C(=O)c1ccc(OC)cc1", "inhibition": "5.46% (inactive)"},
      {"smiles": "COc1ccc(C(=O)C2CCCN(C(=O)c3cnsn3)C2)c(C)c1", "note": "(stereo not given)", "outcome": "inactive"},
      {"smiles": "CC(=O)c1ccc(-c2nnc(CCC(=O)N(C)Cc3c(C)nc4ccccn34)o2)s1", "inhibition": "4.95% (inactive)"},
      {"smiles": "CN(C(=O)CSc1ncnc2sccc12)C1CCCCC1", "outcome": "inactive"},
      {"smiles": "O=C(/C=C/c1ccccc1)NC(NC(=S)Nc1cc(Cl)ccc1Cl)C(Cl)(Cl)Cl", "note": "(stereo not given)", "outcome": "inactive"},
      {"smiles": "COC(=O)c1ccc(NC(=O)COc2cccc(-n3cnnn3)c2)cc1", "inhibition": "6.35% (inactive)"},
      {"smiles": "COC(=O)c1cccc(NC(=O)c2cccc(OC)c2)c1", "inhibition": "4.05% (inactive)"},
      {"smiles": "O=C(O)c1cccc(NCc2ccncc2)c1", "inhibition": "20.9% (inactive)"},
      {"smiles": "CC(=O)Nc1ccc2c(c1)Cc1cc(N3C(=O)C=CC3=O)ccc1-2", "outcome": "inactive"},
      {"smiles": "CCOc1ccc(C2=[N+]([O-])C(C)(C)N(O)C2(C)C)cc1", "inhibition": "3.41% (inactive)"},
      {"smiles": "CCCCn1nnc(NC(=O)c2ccc(-c3cccc(Cl)c3)o2)n1", "inhibition": "0.68% (inactive)"},
      {"smiles": "CC1(C)CC(=O)c2cc(OCC(=O)NCc3cccnc3)ccc2O1", "inhibition": "8.11% (inactive)"},
      {"smiles": "CCOC(=O)/C(=C/c1c2ccccc2cc2ccccc12)NC(=O)c1ccccc1", "inhibition": "3.38% (inactive)"},
      {"smiles": "CCOC(=O)/C(=C\\c1ccccc1)NC(=O)c1ccccc1", "outcome": "inactive"},
      {"smiles": "COc1ccc(S(=O)(=O)NCc2ccccn2)cc1", "inhibition": "4.05% (inactive)"},
      {"smiles": "Cc1cccc(C)c1NS(=O)(=O)c1c(C)[nH]c(=O)[nH]c1=O", "inhibition": "6.14% (inactive)"},
      {"smiles": "COc1ccc(CNc2ncnc(N)n2)cc1", "inhibition": "5.41% (inactive)"},
      {"smiles": "CCCC(=O)Nc1ccccc1NC(C)=O", "inhibition": "4.05% (inactive)"},
      {"smiles": "CC(C)CC(NC(=O)CCl)c1ccccc1", "note": "(stereo not given)", "outcome": "inactive"},
      {"smiles": "CCOC(=O)c1ccc(NC(=O)CSc2nnc(Cc3cccs3)n2C)cc1", "inhibition": "4.77% (inactive)"},
      {"smiles": "CCN(CC)C(=O)CSCC(=O)Nc1ccccc1", "inhibition": "2.03% (inactive)"},
      {"smiles": "O=C(c1c(F)cccc1F)N(Cc1ccccn1)C1CCCC1", "outcome": "inactive"},
      {"smiles": "O=C(CCn1c(=O)c2ccccc2n(CC(=O)NCCC2=CCCCC2)c1=O)NCc1ccco1", "inhibition": "16.4% (inactive)"},
      {"smiles": "O=C(NCCc1ccc(Cl)cc1)C1CCN(C(=O)c2sccc2-n2cccc2)CC1", "inhibition": "10.2% (inactive)"},
      {"smiles": "COc1cc(C(O)P(=O)(OCC(C)C)OCC(C)C)cc(OC)c1OC", "note": "(stereo not given)", "outcome": "inactive"},
      {"smiles": "Cc1ccc(CNC(=O)C2c3ccccc3C(=O)N3CCc4ccccc4C23)o1", "note": "(stereo not given)", "inhibition": "10.9% (inactive)"},
      {"smiles": "CN1CCN(C(=O)c2ccc(N(C)S(=O)(=O)c3cccs3)cc2)CC1", "outcome": "inactive"},
      {"smiles": "Cc1ccc(CSC2=Nc3sccc3C3=NC(=O)CN23)cc1", "inhibition": "25.9% (inactive)"},
      {"smiles": "COCC(=O)NCCc1nc2ccccc2[nH]1", "inhibition": "2.03% (inactive)"},
      {"smiles": "COCCn1c(N2CCN(c3ccc(OC)cc3)CC2)nc2c1c(=O)[nH]c(=O)n2C", "outcome": "inactive"},
      {"smiles": "CCCn1c(NC(=O)c2ccco2)nc2ccccc21", "outcome": "inactive"},
      {"smiles": "CCn1c(=N)n(CC(=O)c2ccc(OC)cc2)c2ccccc21", "outcome": "inactive"},
      {"smiles": "CC(=O)c1sc(NC(=O)C2CCN(C(=O)c3ccccc3C)CC2)nc1-c1ccccc1", "inhibition": "19% (inactive)"},
      {"smiles": "COc1ccc2oc(C(F)(F)C(F)(F)F)cc(=O)c2c1", "inhibition": "8.87% (inactive)"},
      {"smiles": "O=C(CN1CCC(NC(=O)c2cccc(F)c2)CC1)NCc1ccccc1F", "inhibition": "13.6% (inactive)"},
      {"smiles": "CCN(CC)C(=O)CN1C(=O)C2(NC(=O)c3ccccc3N2)c2ccccc21", "note": "(stereo not given)", "outcome": "inactive"},
      {"smiles": "Cc1ccc(OC(=O)COc2ccccc2)c(-n2nc3ccccc3n2)c1", "inhibition": "1.36% (inactive)"},
      {"smiles": "O=C(NCc1ccncc1)c1ccc(Cn2cc(C(F)(F)F)ccc2=O)cc1", "outcome": "inactive"},
      {"smiles": "CC(OC(=O)c1cccs1)C(=O)NCc1ccco1", "note": "(stereo not given)", "inhibition": "3.38% (inactive)"},
      {"smiles": "CCc1ccc(NS(=O)(=O)c2cccs2)cc1", "inhibition": "8.11% (inactive)"},
      {"smiles": "COc1cccc(-c2nnc(SCC(=O)OC(C)C)n2N)c1", "inhibition": "1.35% (inactive)"},
      {"smiles": "O=C(c1ccco1)N(Cc1ccco1)c1ccc(O)cc1", "outcome": "inactive"},
      {"smiles": "O=C(c1ccco1)N(Cc1ccc([N+](=O)[O-])cc1)c1ccc(Cl)cc1", "outcome": "inactive"},
      {"smiles": "O=C(Cn1ncc(Cl)c(Cl)c1=O)c1ccc2c(c1)OCCO2", "outcome": "inactive"},
      {"smiles": "CCCCCCC(=O)N(O)C1CC(=O)N(c2ccc(Br)cc2)C1=O", "note": "(stereo not given)", "inhibition": "9.55% (inactive)"},
      {"smiles": "Nc1nc(SCC(=O)OCc2ccccc2)[nH]c(=O)c1NC(=O)c1ccco1", "inhibition": "0.68% (inactive)"},
      {"smiles": "COc1ccc(CCN2C(=O)c3cccnc3C2=O)cc1OC", "inhibition": "4.09% (inactive)"},
      {"smiles": "COc1ccc(Nc2ncc(F)c(N3CCOCC3)n2)cc1", "outcome": "inactive"},
      {"smiles": "COc1cc(N2C(=O)C=CC2=O)ccc1N1C(=O)C=CC1=O", "inhibition": "9.02% (inactive)"},
      {"smiles": "O=S(=O)(N1CCCCC1)N1CCN(c2ccccc2F)CC1", "inhibition": "7.43% (inactive)"},
      {"smiles": "CCNC(=O)CC1C(=O)N(c2ccc(C)cc2)C(=O)N1CCc1ccc(OC)c(OC)c1", "note": "(stereo not given)", "inhibition": "6.82% (inactive)"},
      {"smiles": "O=C1CC(Nc2ccc(N3CCOCC3)cc2)C(=O)N1CCc1ccccc1", "note": "(stereo not given)", "outcome": "inactive"},
      {"smiles": "NS(=O)(=O)c1ccc(CCNC2CC(=O)N(Cc3ccccc3)C2=O)cc1", "note": "(stereo not given)", "outcome": "inactive"}
    ]}
  ]
}
